Unmarked numbers belong to inactive results. Activity calls are given as the source filed them. Cut-off read from the data, not from the text of the source: active = fold change mostly below about -2 (no sharp cut-off); inactive = mostly above about -1.8.
assay: modulation of TERT promoter-driven luciferase – cell-based, luciferase reporter, human, primary screen (AID 1259240); settings: A2780 TERT promoter luciferase reporter, 16 h; at 20 µM, fold versus average of vehicle-only wells

Row | Compound | fold change
1 | CCc1nc(C)cn1S(=O)(=O)c1cc(C)c(OC)cc1C | -1.15
2 | O=S(=O)(NCc1ccccn1)c1cccc2cccnc12 | -1.29
3 | Cc1ccc(-c2nnc3c4ccccc4c(C)nn23)cc1S(=O)(=O)NCC1CCCO1 (centres undefined) | 1.3
4 | CCOC(=O)C1=C(CS(=O)(=O)c2ccc(Cl)cc2)NC(=O)NC1c1ccc(F)cc1 (centres undefined) | 1.41
5 | O=C(CN1C(=O)COc2ccc(S(=O)(=O)N3CCOCC3)cc21)N1CCOCC1 | -2.24 (active)
6 | CCn1ncc(CNC(=O)c2cnn3c(C(F)F)cc(-c4ccc(C)cc4)nc23)c1C | 1.02
7 | CC1(C)NC(=O)N(CC(O)COc2ccccc2)C1=O (centres undefined) | -1.3
8 | Cc1nc(SCC(=O)Nc2ccc([N+](=O)[O-])cc2)c2c(=O)n(C)c(=O)n(C)c2n1 | -1.11
9 | Cc1ccc(-c2n[nH]c3c2C(c2cccc(O)c2)NC3=O)cc1 (centres undefined) | -1.62
10 | COc1ccc(Br)cc1/C=c1\sc2nc(-c3ccco3)nn2c1=O | 1.22
11 | CCOc1ccc2nc(NC(=O)CN(C)S(=O)(=O)c3cnc[nH]3)sc2c1 | 1.35
12 | FC(F)(F)c1cccc2c1[nH]c1nc3ccccc3nc12 | -1.1
13 | CCCSc1nnc2c3ccccc3n(CC)c2n1 | -1.73
14 | CCCCN1C(=O)C(O)(CC(=O)c2cccs2)c2ccccc21 (centres undefined) | -1.63
15 | CCOC(=O)C1CCCN(c2c(N3CCN(c4ccc(F)cc4)CC3)c(=O)c2=O)C1 (centres undefined) | -1.2
16 | CCCN1CN=C(Nc2nc(C)c3ccc(C)cc3n2)NC1 | -2.8 (active)
17 | CCN(CC)S(=O)(=O)c1ccc2c(c1)N(CC(=O)NC1CC1)C(=O)CO2 | -1.73
18 | CCc1ccc(CNc2ccc3c(c2)ncn3C(C)C)cc1 | -2.78 (active)
19 | O=C(C1CCN(S(=O)(=O)c2cccc3cccnc23)CC1)N1CCn2c1nc1ccccc12 | 1.05
20 | COc1ccccc1/C=c1\sc2nc(-c3cc(OC)c(OC)c(OC)c3)nn2c1=O | -1.32

Row | Compound | fold change
21 | Cc1ccc(CN2C(=O)C(C(C)C(=O)NCC3CCCO3)Sc3ccccc32)cc1 (centres undefined) | -1.61
22 | COc1ccc(-c2n[nH]c3c2C(c2ccc(Cl)cc2)NC3=O)cc1 (centres undefined) | -3 (active)
23 | CCOC(=O)C1=C(CS(=O)(=O)c2ccccc2)NC(=O)NC1c1ccccc1 (centres undefined) | 1.91
24 | CN(CC(=O)NC(C)(C)C)S(=O)(=O)c1ccc2c(c1)c(=O)n(C)c(=O)n2C | -1.36
25 | O=c1[nH]c2ncccc2c(=O)n1CCc1c[nH]c2ccccc12 | -1.06
26 | CCOc1ccc(-n2c(C)c(C(C)=O)c3cc(OCC(N)=O)ccc32)cc1 | -1.01
27 | O=C(CN1C(=O)c2ccccc2S1(=O)=O)N1CCN(c2cccc(Cl)c2)CC1 | -1.25
28 | O=C(NCCc1c[nH]c2ccccc12)c1ccc(NC2=NC3CS(=O)(=O)CC3S2)cc1 (centres undefined) | -1.35
29 | Cc1c(/C=C2/SC(=S)N(CC(=O)O)C2=O)c2ccccc2n1C | 1.33
30 | CC(=O)c1cc2c(cc1NC(=O)c1cc(C)nn1-c1ccccc1)OCO2 | -1.17
31 | CSc1ccc(/C=c2\sc3nc(-c4ccco4)nn3c2=O)cc1 | -1.12
32 | CC1CCCC(NC(=O)CC(C)(C)CC2=NS(=O)(=O)c3ccccc3N2)C1C (centres undefined) | 1.01
33 | O=C(CSc1ncnc2ccccc12)NC1CCCCC1 | 1.03
34 | COc1cc(/C=C2\SC(N3CCN(CCO)CC3)=NC2=O)ccc1O | 1.07
35 | COc1cccc2cc(S(=O)(=O)c3ccccc3)c(=O)oc12 | 1.83
36 | COc1ccccc1-c1cc(N)n(S(=O)(=O)c2ccc([N+](=O)[O-])cc2)n1 | -1.09
37 | O=C(CC1(O)C(=O)Nc2ccc(Br)cc21)c1cccs1 (centres undefined) | -6.1 (active)
38 | COc1cc(OC)cc(-c2cc(N3C(=O)Nc4ccccc4N3O)n[nH]2)c1 | -1.25
39 | COc1cc(-c2nc3s/c(=C\c4cccs4)c(=O)n3n2)cc(OC)c1OC | 1.19

Source: PubChem BioAssay AID1259240 (Keith Lab, Institute of Cancer Science, University of …, 2017)
